This note sets out measurements from PubChem BioAssay AID2501 (Southern Research Specialized Biocontainment Screening …, 2010).

Usually IC50 stands for the concentration that inhibits the measured activity by half.

About 1,200 (55%) of roughly 2,200 compounds were called active. The limit is not given here; nearly all actives have IC50 up to about 92 µM. So high a share suggests a set chosen from earlier hits. The list shows a part of the results.

A short description of this assay: counter assay for TAg ATPase ADP read-out – biochemical, ADP-Hunter, fluorescence, counter-screen (AID 2501).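 Also: purified T antigen ATPase.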 Conditions: series mostly up to 100 µM. For orientation: The purpose of a counterscreen is to sort out artefacts and off-target activity.
For the compound `COc1cc(/C=C2/C(=N)N3C(=NC2=O)SN=C3S(=O)(=O)C(C)C)ccc1OS(=O)(=O)c1ccccc1`, the IC50 result was “inactive”.
Under `O=C(CSc1nc2ccccc2n1CCc1ccccc1)c1ccc(O)c(O)c1` stands 43.4 µM (active).
The figure for `N#C/C(=C\c1ccc(O)c(O)c1)C(=O)Nc1ccccc1` is 12.6 µM (active); for `COc1ccc(NC2CCCN(C(=O)c3cccc(C(F)(F)F)c3)C2)cc1OC` (configuration not stated) it is 12 µM (active).
Under `O=C1OC2(c3ccccc31)c1cc(I)c(O)c(I)c1Oc1c2cc(I)c(O)c1I` stands “inactive”.
`CCc1cc(N2CCOCC2)cc2c1[nH]c1ccccc12`: the IC50 was 6.15 µM (active).
The figure for `O=C(O)c1ccc(-c2ccc(O)c(F)c2)cc1` is 7.49 µM (active); for `COc1cccc(CC2(CO)CCCN(Cc3sc(N4CCCC4)nc3Cl)C2)c1` (configuration not stated) it is “inactive”.
With `COc1ccc(NC2CCCN(C(=O)c3ccc(C(C)=O)cc3)C2)cc1` (configuration not stated), the IC50 was 2.06 µM (active).
Under `O=C(O)CCCn1cc(NC(=O)COc2ccccc2[N+](=O)[O-])cn1` stands “inactive”; under `Cc1ccc(-c2ccc(/C=C3\C(=O)ON=C3c3ccccc3)o2)c([N+](=O)[O-])c1`, “inactive”; under `COc1cc(/C=C2\SC(=S)N(NC(=O)c3cccnc3)C2=O)ccc1O`, 6.17 µM (active).
Take `CCCc1cc(C(N)=O)c(NC(=O)c2ccoc2C)s1`: the IC50 entry is “inactive”.
The figure for `Cc1ccc(OC(=S)Nc2ccc(O)cc2)cc1` is 7.84 µM (active); for `Cc1ccc(-n2c(=O)c3c4c(sc3n3c(=S)[nH]nc23)CCC4)cc1` it is 14.2 µM (active); for `Cc1cc(O)ccc1N/C=C1\CCCC1=O` it is 10.2 µM (active).
The entry for `NC(=O)Cn1c(=O)n(CCC(=O)NCCSCc2ccccc2)c(=O)c2ccccc21` is “inactive”; for `COc1ccc(NC(=O)CN(C)C(=O)CCc2nc3cc(S(=O)(=O)N4CCOCC4)ccc3n2C)cc1` it is “inactive”.
The figure for `CN1C(=O)C2C(c3ccc(N(C)C)cc3)=NN(Cc3ccccc3)C2C1=O` (configuration not stated) is 9.4 µM (active); for `Oc1cc(O)c2c(c1)O[C@H](c1ccc(O)c(O)c1)[C@@H](O)C2` it is 11.9 µM (active); for `COc1ccc(S(=O)(=O)Nc2c(O)ccc3ccccc23)cc1OC` it is 54.9 µM (active).
For `NC(=O)N/N=C/c1c(Sc2nnnn2-c2ccccc2)nc2ccccn2c1=O`, the IC50 result was “inactive”.
As to `COc1ccc(Cl)cc1NC(=S)N1CCC(c2ccc(C)cc2)C1` (configuration not stated), the IC50 entry was “inactive”.
Take `Nc1c(-c2ccccc2)c(CN2CCOCC2)nn1-c1ccc(F)cc1`: the IC50 entry was “inactive”.
The entry for `c1coc(-c2nc(-c3ccco3)c(-c3ccco3)nc2-c2ccco2)c1` is “inactive”.
With `Cc1cc(SCC(=O)c2ccccc2)nc(C)n1`, the IC50 result is “inactive”.
Under `Cc1ccc(-c2nc3ncccn3c2NC2CCCCC2)o1` stands 6.91 µM (active); under `C=CCn1c(SCC(=O)NCC2CCCO2)nc2scc(-c3ccco3)c2c1=O` (configuration not stated), “inactive”.
Under `COc1ccccc1/C=C/C=N/NC(=O)c1cc(-c2ccco2)[nH]n1` stands “inactive”; under `O=C(Nc1ccc(Cl)c(Cl)c1)Oc1ccc(NC(=O)c2ccco2)cc1`, 23.2 µM (active).
Under `O=C1CNC(=S)N1CCc1ccc(O)c(O)c1` stands 10.7 µM (active); under `COc1cc(/C=N\Nc2cc(=O)n(C)c(=O)n2C)ccc1O`, 4.97 µM (active).
For `S=c1nc[nH]c2nc[nH]c12`, the IC50 result was “inactive”.
The entry for `O=C(O)c1ccc(-n2nc(-c3ccccc3)c3ccccc3c2=O)cc1` is “inactive”.
The entry for `O=[N+]([O-])c1ccc2c(c1N1CCCCC1)=NC1(CCCCC1)[N+]=2[O-]` is “inactive”; for `CC(C)CN(Cc1c(O)ccc2c3c(c(=O)oc12)CCC3)CC(C)C` it is 5.92 µM (active).
Under `Cn1cccc1/C=N/N1CCN(c2ccccn2)CC1` stands 7.28 µM (active); under `COc1ccccc1N1CCN(C(=O)C2CCN(S(=O)(=O)c3ccc(C)cc3)CC2)CC1`, “inactive”; under `COc1cc(/C(C)=N/NC(=O)CSc2nnc(C)s2)ccc1O`, 8.44 µM (active).
For `COCCN(C(=O)COC(=O)c1cc2c(s1)CCC2)c1c(N)n(Cc2ccccc2)c(=O)[nH]c1=O`, the IC50 result was “inactive”.
For `CC(C)(C)c1ccc(OCC(O)CS(=O)(=O)c2ccccn2)cc1` (configuration not stated), the IC50 result is “inactive”.
Under `O=[N+]([O-])c1cccc(S(=O)(=O)N/N=C/c2ccc(O)cc2)c1` stands 5.86 µM (active).
The figure for `CN(C)c1ccc(NC(=O)CSc2nnc(-c3ccco3)c(-c3ccco3)n2)cc1` is 6.24 µM (active).
Regarding `Nc1cc(S(=O)(=O)c2ccc(O)c(N)c2)ccc1O`, the IC50 is 3.9 µM (active).
For `O=C1NC(=O)C(c2ccccc2[N+](=O)[O-])=C1Nc1ccc(O)c(Cl)c1`, the IC50 is 11.8 µM (active).
Consider `CCc1ccc2nc3n[nH]c(N)c3cc2c1`, for which the IC50 was 5.76 µM (active).
Under `CN(C)c1ccc(NC(=O)Cn2ncn3c(cc4ccccc43)c2=O)cc1` stands 10.4 µM (active); under `Cc1ccc(CN2CCN(Cc3cn[nH]c3-c3cccc(F)c3)CC2CCO)o1` (configuration not stated), “inactive”; under `C/C(=N/NC(=O)CSc1nc2ccccc2n1C)c1ccc(O)cc1`, 6.92 µM (active).
The entry for `O=C(N/N=C/C=C\c1ccco1)c1ccccn1` is “inactive”; for `COc1cc(/C=C/C(=O)c2ccc([N+](=O)[O-])o2)ccc1O` it is 5.19 µM (active); for `Cc1cc(NC(=O)CN2CCN(c3ccc(O)cc3)CC2)no1` it is 4.08 µM (active).
Turning to `N#Cc1c(-c2ccco2)cc(-c2ccccc2)[nH]c1=O`, the IC50 result is “inactive”.
On to `CC(=O)Nc1nnc(SCc2cccc(F)c2)s1`, for which the IC50 result is “inactive”.
Under `O=c1c(-c2ccc([N+](=O)[O-])cc2)coc2c(O)c(O)ccc12` stands 11.1 µM (active); under `COc1cccc(C2C([N+](=O)[O-])=C(N)Oc3cc(C)oc(=O)c32)c1` (configuration not stated), “inactive”; under `ClCC1=Nc2cccc3cccc(c23)N1`, 4.21 µM (active).
Under `CS(=O)(=O)c1ccc(N)c(SSc2cc(S(C)(=O)=O)ccc2N)c1` stands “inactive”; under `O=c1ccc2cc(O)c(O)cc2o1`, 11.3 µM (active); under `Cc1ccccc1NC(=O)CSc1nnc(-c2ccco2)c(-c2ccco2)n1`, “inactive”.
The figure for `CCOc1ccc(N2CSC3=C(C#N)C(c4ccco4)CC(=O)N3C2)cc1` (configuration not stated) is 10.4 µM (active); for `COc1cc(C=C2C(=O)c3ccccc3C2=O)ccc1O` it is 4.42 µM (active).
As to `CCOC(=O)/C=C/C(=O)OCC(=O)NCc1ccccc1`, the IC50 result was “inactive”.
The figure for `COc1cc(/C=C(\C#N)c2nc3ccccc3n2C)cc(OC)c1O` is 6.31 µM (active).
For `Nc1ccc(OCC(O)C[n+]2ccc(CCS(=O)(=O)[O-])cc2)cc1` (configuration not stated), the IC50 was 4.65 µM (active).
Under `CC(/C=C1\SC(=S)N(CCCC(=O)Nc2ccc(C(=O)O)c(O)c2)C1=O)=C\c1ccccc1` stands “inactive”; under `Cc1nnc(Nc2ccc(O)cc2)[nH]c1=O`, 3.89 µM (active); under `Cc1ccc(S(=O)(=O)Cc2cc(F)c([N+](=O)[O-])cc2[N+](=O)[O-])cc1`, “inactive”.
Under `O=C(Nn1cnnc1)C1Cc2ccccc2CN1S(=O)(=O)c1ccc(F)cc1` (configuration not stated) stands “inactive”.
As to `COc1ccc(/C=C2\C(=O)ON=C2c2ccccc2)cc1OC`, the IC50 result is “inactive”.
Under `CC(Cc1ccc(O)c(O)c1)C(C)Cc1ccc(O)c(O)c1` (configuration not stated) stands 22.3 µM (active); under `CCNc1ccc(Br)cc(C(=O)/C=C/c2ccc(Cl)cc2Cl)c1=O`, “inactive”.
The entry for `O=C(/C=C/c1cccc(Cl)c1)c1ccc([N+](=O)[O-])o1` is “inactive”.
Under `CCOC(=O)C1(Cc2ccccc2)CCN(Cc2cnn(C(C)C)c2)CC1` stands 26.4 µM (active); under `O=S(=O)(Nc1cccc(-c2cn3ccsc3n2)c1)c1ccc(F)cc1`, “inactive”; under `CN1CCN(c2nc(Nc3ccc(O)cc3)nc3ccccc23)CC1`, 6.32 µM (active).
On to `O=C(NCc1ccccn1)C1CCN(S(=O)(=O)c2ccccc2)CC1`, for which the IC50 result is “inactive”.
Under `CCN(CC)c1ccc(NC(=O)c2cnn(CC)c2)cc1` stands 4.27 µM (active).
The entry for `O=C(NNC(=O)c1ccccc1-n1cccc1)c1ccc(Cl)cc1Cl` is “inactive”; for `O=C1N/C(=C\c2ccc(O)cc2)C(O)=C1C=NCc1ccccc1` it is 5.69 µM (active); for `Cc1ccc(C)n1Cc1ccc(C(=O)O)cc1` it is “inactive”.
Under `CCCOCC1CC(CCc2nc(=S)[nH][nH]2)C(=O)O1` (configuration not stated) stands “inactive”; under `Cc1cc2c(Nc3ccc(O)cc3)ncnc2s1`, 3.61 µM (active); under `Oc1ccc(-c2nc3cnccn3c2Nc2ccc3c(c2)OCCO3)cc1`, 3.53 µM (active).
Take `O=C(Nc1nc(-c2ccco2)c(-c2ccco2)s1)c1cnccn1`: the IC50 entry is “inactive”.
Consider `O=C(OCCCN1CCOCC1)c1ccc(O)c(O)c1`, for which the IC50 is 9.99 µM (active).
The figure for `CCN(CC)c1ccc(NC(=O)CSc2nnc3nc(C)cc(C)n23)cc1` is 2.92 µM (active).
Under `COc1cnc(-c2ccccn2)nc1Oc1ccc(Cl)c2ccccc12` stands “inactive”.
On to `O=C(Cn1c(=O)n(Cc2ccco2)c(=O)c2c3c(sc21)CCCCC3)Nc1ccccc1`, for which the IC50 result is “inactive”.
Under `O=C(NC1CCCCCC1)c1cccnc1Sc1ccc(Cl)cc1` stands “inactive”.
The figure for `Cc1cc(=O)oc2c(N)c(O)ccc12` is 2.9 µM (active).
The entry for `O=C1C(=Cc2ccc(Br)o2)C(=O)c2ccccc21` is “inactive”; for `CC(/C=N/n1c(-c2n[nH]c3c2CCC3)n[nH]c1=S)=C\c1ccco1` it is 49 µM (active).
`Cc1ccc(N/C(C(Cl)=C(Cl)Cl)=C(/Cl)[N+](=O)[O-])c(C)c1`: the IC50 entry is “inactive”.
Under `O=C(NCc1ccc(F)cc1)C(=O)NCC1OCCN1S(=O)(=O)c1cccs1` (configuration not stated) stands “inactive”; under `Cc1ccnc(NS(=O)(=O)c2ccccc2)n1`, “inactive”; under `COc1cc(C2OCC3C(c4ccc(OC5OC(CO)C(O)C(O)C5O)c(OC)c4)OCC23)ccc1O` (configuration not stated), 8.74 µM (active).
Under `COc1cccc(CNc2ccc3[nH]c(=O)[nH]c3c2)c1OCc1ccccc1` stands 3.98 µM (active).
The entry for `CCCCn1c(N)c(N(CCOC)C(=O)c2cccc(S(=O)(=O)N(C)c3ccccc3)c2)c(=O)[nH]c1=O` is “inactive”; for `Cc1ccc(/C=N/N2C(=O)c3ccccc3NC2c2ccc(C)cc2)cc1` (configuration not stated) it is “inactive”.
Turning to `CCN1C(=O)C2(C(C(=O)c3cc4ccccc4o3)=C(O)C(=O)N2CCCN(C)C)c2ccccc21` (configuration not stated), the IC50 was 31.5 µM (active).
The entry for `Cn1c(CCN2CCCCCC2)nc2cc(NC(=O)Nc3ccccc3)ccc21` is “inactive”.
